Source: PubChem BioAssay (University of Kansas High Throughput Screening Laboratory)
mHTT-CaM PPI inh: mutant huntingtin-calmodulin interaction inhibitors – biochemical, AlphaScreen, primary screen. P42858. AlphaScreen His-mHTT/GST-CaM binding, luminescence. inhibition, % at 15 µM. 190,000 compounds, 3.6% hits
Pf apPOL block: Pf-apPOL inhibitors, biochemical, fluorescence | Plasmodium falciparum apicoplast DNA polymerase (apPOL) | Recombinant Pf-apPOL, molecular beacon fluorescence, 1.5 h | inhibition, % at 10 µM | 210,000 compounds, 0.25% hits | AID 1794808, 2022
A number is an active result; - = inactive; . = no result shown; + = active, no number. The full list was thinned out, with hits kept by preference. Cut-off read from the data, not from the text of the source: active = inhibition above about 50%; inactive = the rest.

SMILES	mHTT-CaM PPI inh	Pf apPOL block
CC(=O)Nc1ccc(-c2cn3nc(-c4ccccc4)sc3n2)cc1	58.4	-
CC(C)C(=O)N1CCN(c2nc3c(s2)CC(C(=O)NCc2cccs2)CC3)CC1 (stereo unspecified)	-	-
Cc1nc(Nc2ccccn2)sc1C(=O)N1CCc2ccccc2C1	-	-
COc1ccc(-c2nc3cccnc3n2C2CCN(C(=O)c3ccc(Cl)s3)C2)cc1 (stereo unspecified)	70.3	-
N#Cc1c(N)nc2sc(C(=O)c3ccc(Cl)cc3)c(N)c2c1-c1ccc(O)cc1	83.0	-
Cc1noc(CNC(=O)C2CCN(C(=O)c3snnc3C)CC2)n1	-	-
CC(C)Oc1ccc(CN2CCc3nc(Nc4ccc5c(c4)OCO5)ncc3C2)cc1	80	-
O=C(NCCOc1ccc(-c2ccco2)nn1)c1ccccc1[N+](=O)[O-]	-	-
CC(=O)NC(c1ccccc1C)c1ccc2cccnc2c1O (stereo unspecified)	100	-
CCOC(=O)N1CCN(C(=O)C2CCN(Cc3ccccc3)CC2)CC1	-	-
O=C(c1cccs1)N1N=C(c2cccs2)CC1c1cccc([N+](=O)[O-])c1 (stereo unspecified)	-	-
COc1ccc([C@@H]2C[C@H](c3ccccc3)Oc3c(C)ccc(C)c32)cc1	-	-
Cn1nnnc1SCC(=O)NCCn1nc(-c2ccc(F)cc2)ccc1=O	-	-
Cc1ccc(C2CC(c3ccc(Br)cc3)=NN2C(=O)CCC(=O)O)cc1 (stereo unspecified)	-	-
O=C(CN1C(=O)C(c2ccccc2)=NC12CCCCC2)Nc1ccc(F)cc1	-	-
CN(C)CC(O)COc1ccc(C(C)(C)CC(C)(C)C)cc1 (stereo unspecified)	99.3	-
COc1ccc(/C=C2\CCCC(C(=O)C(F)(F)F)=C2O)cc1	55	-
O=C(Nc1ccc2c(c1)CCC2)C1CCc2sc(C(=O)N3CCOCC3)cc2C1 (stereo unspecified)	-	-
Cc1ccc(CSc2nc3[nH]ncc3c(=O)n2-c2cccc(Cl)c2)cc1	-	-
O=C(Nc1ccc(-c2ccc(=O)[nH]n2)cc1)c1ccc(-n2cccn2)nn1	-	-
Nc1nc2ccccc2n1Cc1ccccc1	-	-
COc1ccc2c(c1)-c1onc(C(=O)NC(C)C(C)(C)C)c1CC2 (stereo unspecified)	-	-
O=C(c1ccc(Cl)cc1)N1N=C(c2ccc(Cl)cc2)CC1(O)C(F)(F)F (stereo unspecified)	-	-
COCCNC(=O)Cn1nc(-c2ccc(Cl)cc2)c2ccccc2c1=O	-	76
CCCn1c(=O)c(N2CCN(C(=O)c3ccc(C)c(C)c3)CC2)nc2ccccc21	-	-
SMILES	mHTT-CaM PPI inh	Pf apPOL block
COCC(=O)N1CCc2c(c(-c3nc(C)no3)nn2C)C1	-	-
O=C1NC(=O)/C(=C/c2cc(Cl)cc(Cl)c2O)S1	86	-
O=C1C(=Cc2ccco2)COCC1=Cc1ccco1	.	-
CC(C)CCNC(=O)c1sccc1S(=O)(=O)N(C)c1ccc(Cl)cc1	-	-
Cc1ccnc2c1ccc1cccnc12	100.3	.
COc1ccccc1Cc1nc(-c2nonc2N)no1	-	-
Cc1cccc(S(=O)(=O)NC2CCN(c3ccccc3)C2=O)c1 (stereo unspecified)	-	60
Cc1nc2c(C(=O)NCc3ccc(F)cc3)cnn2c(C)c1Cc1ccccc1	-	-
Cc1ccnc(SCc2cc(=O)c(OC(=O)Cc3ccc([N+](=O)[O-])cc3)co2)n1	88	-
COc1cc(NC(=O)c2cnc3ccccc3n2)cc(OC)c1	-	-
Cc1ccc2[nH]cc(CCN3CC(C(=O)Nc4ccc5c(c4)OCCO5)CC3=O)c2c1 (stereo unspecified)	-	-
CC(=O)c1ccc(OCc2cn(CC(=O)c3ccc(O)cc3)nn2)cc1	-	-
Nc1ccc(N=Nc2ccccc2)c(N)n1	52	.
Cc1ccc(-n2sc(=O)n(Cc3ccc(F)cc3)c2=O)cc1	.	-
CCc1noc(-c2cccnc2N2CCCN(Cc3cccc(Cl)c3)CC2)n1	-	-
O=C(CSc1nnc(-c2ccco2)c(-c2ccco2)n1)Nc1cccc([N+](=O)[O-])c1	98	-
O=Cc1cc(Br)c(Sc2ccc(Cl)cc2)o1	60.7	-
CC(C)C[C@@H](CSc1ccccc1)N1CCN(CCc2ccccc2)CCC1=O	88	-
O=C(NC(Nc1cccc(Cl)c1)C(Cl)(Cl)Cl)c1cccc([N+](=O)[O-])c1 (stereo unspecified)	95	-
Cc1nc(-c2cnccn2)nc2c1CCC(=O)N2CC(C)C	-	-
COc1ccc(-c2cc3nc4c(c(=O)n3[nH]2)CN(C(=O)c2ccc(C)s2)CC4)cc1	-	-
Cc1cc(C2CC(C(=O)NCc3cccnc3)CN(C(=O)NC(C)C)C2)ccc1F (stereo unspecified)	67	-
OC(COCCC12CC3CC(CC(C3)C1)C2)CN1CCN(c2ccccn2)CC1 (stereo unspecified)	-	-
Cc1ccc(C(=O)N/C(=C/c2ccco2)C(=O)NCCc2ccccn2)cc1C	-	-
CCN1CCn2c(nc3cc(C(=O)NCc4cc(C)ccc4C)ccc32)C1=O	-	-
SMILES	mHTT-CaM PPI inh	Pf apPOL block
Cn1nc(-c2nc(-c3cccc(F)c3)no2)c2c1CCN(C(=O)c1cccc(F)c1)C2	-	-
COc1cccc(NC2=C(NCCO)C(=O)c3ccccc3C2=O)c1	-	-
Cc1cccc(-n2nc3c(c2NC(=O)c2ccco2)CSC3)c1C	60	-
Cn1nc(-c2nc(-c3ccccc3)no2)c2c1CCN(C(=O)c1ccccc1)C2	51.5	-
CC1(C)CC(=O)c2c(nc(Cc3ccccc3)c3[nH]c4ccccc4c23)C1	-	-
CN(C1=NC(=O)C(=Cc2cc(Cl)ccc2OCC(=O)O)S1)c1ccc(O)cc1	-	-
Cn1nc(-c2ccc(C=C(C#N)S(=O)(=O)c3ccc(C(F)(F)F)cn3)s2)cc1C(F)(F)F	.	-
COc1ccc(NC(=O)C2CC(=O)N(c3cccc(NC(C)=O)c3)C2)cc1Cl (stereo unspecified)	-	-
CCCN1C(CC(C)C)=NS(=O)(=O)c2cc(NC(C)=O)ccc21	-	-
Oc1cc(O)c2ncccc2c1	100	-
Cc1ccc(NCCC(=O)c2cccc([N+](=O)[O-])c2)cc1	-	-
Fc1ccc(-n2nc3ccc4nonc4c3n2)c(F)c1	-	-
C=CCOc1ccc(/C=C2/C(=O)ON=C2C)cc1OC	87	-
COc1ccc(C2C(C#N)=C(N)OC(C)=C2C(=O)OC(C)(C)C)cc1 (stereo unspecified)	-	-
C=CCNC(=O)c1cc2c(=O)n3cc(C)ccc3nc2n(Cc2ccco2)c1=N	-	-
N#CC1=C(N)N(c2ccc(Br)cc2F)C2=C(C(=O)CCC2)C1c1cccs1 (stereo unspecified)	54	-
COc1ccccc1CCC(=O)N1CCC(c2nncn2C)CC1	-	-
COc1ccc(Cl)cc1C(=O)O/N=C1\C=C(C(C)C)C(=O)C=C1C	+	-
COC(=O)c1cn(CC(=O)Nc2ccccc2Cl)c2nc(C)ccc2c1=O	-	-
CCC(CC)NC(=O)CSc1ccccc1	-	-
COc1ccc(N2C(=O)CCC(C(=O)Nc3ccc(C)c(F)c3)C2c2ccc(F)cc2)cc1 (stereo unspecified)	-	-
Cn1c(=O)n(C)c2cc(N=Cc3ccc(Br)c([N+](=O)[O-])c3)ccc21	-	-
COc1ccc(OC)c(C2CC(c3ccc(C)cc3)Nc3nnnn32)c1 (stereo unspecified)	-	-
COc1cccc(NC(=O)CSc2nnc3ccccn23)c1	-	-
Cc1ccc(CNS(=O)(=O)c2ccc3[nH]c4c(c3c2)CCCCC4)cc1	-	-
